# Screening data deposited in PubChem BioAssay by National Center for Advancing Translational Sciences (NCATS).
# BAZ2B inh = inhibitors of human BAZ2B bromodomain; Q9UIF8; AlphaScreen BAZ2B-H3K14Ac peptide displacement; Potency, µM (highest dose often 114 µM), inactives show at the top dose activity change, negative = inhibition, hits mostly inhibitors; actives 4.4% (n = 360,000); further: on the % scale 0 is the no-effect control and ±100 the full control effect; nearly all actives have a fitted effect of over 60% in size
#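 Inhibition is scored as reduced AlphaScreen emission. The BAZ2B/b-H3(5-23)K14Ac complex (50 nM each) in PBS pH 7.4, 0.01% Tween-20 meets compound (up to 110 uM) for 30 min at RT before bead addition.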
# G9a block = inhibitors of human histone lysine methyltransferase G9a; Q96KQ7; G9a H3K9 monomethylation, AlphaScreen, 2 h; Potency, µM (top dose mostly 102 µM), for inactives: top-dose activity, negative = inhibition, most hits filed as inhibitors; actives 8.8% (n = 350,000); AID 504332; further: on the % scale 0 is the no-effect control and ±100 the full control effect; nearly all actives have a fitted effect of over 75% in size
#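 Enzyme 20 nM + cpd, 15 min RT; add b-H3K9 pep 500 nM / SAM 20 uM; 2 h RT; anti-H3K9me1 Ab 0.5 ug/mL + SA donor / anti-rabbit acceptor beads 20 ug/mL each, 10 min; AlphaScreen read.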
# HP1b chromo inh = inhibitors of HP1-beta chromodomain binding to methylated histone tails; AlphaScreen HP1-beta / biotin-H3K9me3 peptide binding; Potency, µM (titrated, usually from 114 µM), inactives show at the highest dose activity change, negative = inhibition, usual class: inhibitors; actives 0.56% (n = 390,000); further: nearly all actives have a fitted effect of over 70% in size
#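 HP1-beta protein (50 nM final) preincubated 30 min at room temperature with biotinylated H3(1-18)K9me3 peptide (50 nM) in PBS pH 7.4, 0.01% Tween-20, then compound added for 30 min. AlphaScreen streptavidin donor/nickel chelate acceptor beads (10 ug/mL final), 30 min dark, luminescence read.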
# JMJD2A Tudor inh = JMJD2A Tudor domain (human) inhibition; actives 4.4% (n = 390,000); AID 504339; AlphaScreen JMJD2A-Tudor / H3K4me3 peptide binding; Potency, µM (top dose mostly 114 µM), inactives show at the top dose activity change, negative = inhibition, most hits filed as inhibitors; further: on the % scale 0 is the no-effect control and ±100 the full control effect; nearly all actives have a fitted effect of over 50% in size
# L3MBTL1 block = blocks human L3MBTL1. Q9Y468. AlphaScreen L3MBTL1–H3K9me1 peptide binding. Potency, µM (titrated, usually from 57.1 µM), inactives show at the top dose activity, negative = inhibition, most hits filed as inhibitors. actives 0.66% (n = 230,000). AID 485360; further: on the % scale 0 is the no-effect control and ±100 the full control effect; nearly all actives have a fitted effect of over 60% in size
# Target sequence (Q9Y468 whole entry, looked up): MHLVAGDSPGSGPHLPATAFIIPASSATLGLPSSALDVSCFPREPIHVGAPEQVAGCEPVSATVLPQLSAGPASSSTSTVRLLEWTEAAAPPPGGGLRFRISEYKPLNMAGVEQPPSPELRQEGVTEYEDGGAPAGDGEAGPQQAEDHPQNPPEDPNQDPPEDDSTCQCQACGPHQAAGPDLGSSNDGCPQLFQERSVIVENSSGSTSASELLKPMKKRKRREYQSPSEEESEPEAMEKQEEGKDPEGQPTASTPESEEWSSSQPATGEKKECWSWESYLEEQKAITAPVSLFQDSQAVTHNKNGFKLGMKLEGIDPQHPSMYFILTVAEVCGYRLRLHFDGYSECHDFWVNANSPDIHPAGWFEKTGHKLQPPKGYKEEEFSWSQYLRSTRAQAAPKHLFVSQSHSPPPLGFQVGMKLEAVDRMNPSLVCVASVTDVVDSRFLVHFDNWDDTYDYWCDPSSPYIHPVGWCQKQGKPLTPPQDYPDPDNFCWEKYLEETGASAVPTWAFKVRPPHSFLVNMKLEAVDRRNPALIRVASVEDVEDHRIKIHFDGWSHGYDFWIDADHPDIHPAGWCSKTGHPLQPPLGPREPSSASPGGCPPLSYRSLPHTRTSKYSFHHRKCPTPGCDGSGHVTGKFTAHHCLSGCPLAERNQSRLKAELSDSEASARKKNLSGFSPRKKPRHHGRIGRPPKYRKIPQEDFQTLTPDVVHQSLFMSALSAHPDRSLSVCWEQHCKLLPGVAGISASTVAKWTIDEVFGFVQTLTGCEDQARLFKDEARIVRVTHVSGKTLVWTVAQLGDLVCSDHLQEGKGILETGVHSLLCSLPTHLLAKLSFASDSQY
#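 Displacement of a biotinylated histone H3(1-15) peptide monomethylated at Lys9 (75 nM) from L3MBTL1 (50 nM) was measured by AlphaScreen after a 30 min room-temperature compound incubation; cefsulodin titration served as intraplate control.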
# Active calls of the source: *; ? = inconclusive; . = no result shown; [ ] = dose if it differs, or a comment. A selection: hits, their analogues and other compounds. The true share with any hit is near 11%. The call rests on the fitted dose curve; in most records, active means well fitted inhibition curve with a large enough effect; inconclusive means small, poorly fitted or top-dose-only effect; inactive means no such curve, though single readings can be large or run the other way. Potency means the concentration at half of the fitted maximal effect.
SMILES,BAZ2B inh,G9a block,HP1b chromo inh,JMJD2A Tudor inh,L3MBTL1 block
N#Cc1nc(-c2ccco2)oc1N1CCN(c2cccc(Cl)c2)CC1,25.1µM*,?,?,?,?
CC1=CC(c2ccccc2)n2nc(NC(=O)CCC(=O)O)nc2N1 (stereo unspecified),?,?,-13.5%,?,-8.6%
COc1ccc(-c2nnn(CC(=O)N3CCN(c4ccc(F)cc4)CC3)n2)cc1,-20.9%,27.4%,6.7%,-2.2%[11.4 µM],.
CCN(CCCNC(=O)c1nn(-c2ccc(OC)c(Cl)c2)c(=O)c2c1c1ccccc1n2C)c1ccccc1,.,1.3%[59 µM],13.2%,-21.3%,.
CO[C@@]1(NC(=O)Cc2cccs2)C(=O)N2C(C(=O)O)=C(COC(N)=O)CSC21 (stereo partly specified),.,-29.4%[2.33 µM],.,.,.
O=C(c1ccc2nc(N3CCOCC3)sc2c1)N1CCCC1,-0.6%,?,39.2%,-0.7%,5.3%
Nc1nnnn1/N=C/c1ccccc1OCc1ccc(Cl)cc1,-0.8%,-6.6%[59 µM],23.8%,-9.0%,-5.4%
COC(=O)/C=C/S(=O)(=O)c1ccc(NC(C)=O)cc1,.,8.91µM*,23.1%,6.3%,-4.2%
N/C(=N\N=C/c1ccc(F)cc1)N/N=C\c1ccc(F)cc1,?,50.1µM*,-8.1%,?,11.0%
CCOc1ccccc1C1C2C(=O)N(c3ccccc3)C(=O)C2ON1c1ccccc1 (stereo unspecified),.,?,37.8%,-17.9%,-1.2%
CC(=O)c1ccccc1Oc1ncnc(N)c1[N+](=O)[O-],1.9%,-9.6%[0.501 µM],36.9%,-11.4%,.
CN(C(=O)CN1CCN(c2cnn(-c3ccccc3)c(=O)c2Cl)CC1)C1CCS(=O)(=O)C1 (stereo unspecified),2.8%,-6.7%[12.7 µM],31.7%,0.0%,-0.2%
Cc1nc2sc(C(N)=O)c(N)c2c(C)c1CC(=O)c1ccccc1,?,14.1µM*,56.0%,-12.4%,.
COc1cccc(NC(=O)Cn2c(CCC(=O)O)ccc2-c2cccs2)c1,-22.2%,-7.0%,-14.0%,-19.7%,.
CCCc1nc2c(C)ccc(C)c2c(N)c1CC,-28.3%,?,?,2.82µM*,-5.9%
O=S(=O)(CCSc1nc2ccccc2s1)c1nc2ccccc2s1,-0.5%,7.08µM*,56.4%,?,.
COc1ccc(S(=O)(=O)NCCc2nnc3ccc(SCC(=O)Nc4ccc(C(F)(F)F)cc4)nn23)cc1,-16.4%,3.6%[59 µM],21.7%,-17.6%,.
CN1c2ccsc2C(O)=C(C(=S)Nc2ccccc2)S1(=O)=O,?,?,-0.9%,?,.
O=[N+]([O-])c1ccccc1Nc1cccc(F)c1,.,.,?,44.7µM*,.
CN(Cc1ccccc1)C(=O)c1c[nH]c2ccc(S(=O)(=O)Nc3ccccc3F)cc2c1=O,.,12.8%[59 µM],24.7%,-25.7%,.
CCOc1ccccc1NC(=O)Cn1ncc2c(=O)oc3ccc(C)cc3c21,-2.7%,-1.3%[59 µM],20.7%,-9.6%,.
COc1ccc(N2CCN(C(=O)c3cnn(-c4ccc(OC)cc4)c3C3CCN(C(=O)OC(C)(C)C)CC3)CC2)cc1,-12.5%[57.1 µM],14.1µM*,15.0%,-35.6%,.
O=C(CCCN1C(=O)/C(=C/c2cccs2)SC1=S)Nc1ccccn1,?,?,?,?,35.5µM*
Cc1ccc(CN(Cc2ccco2)C(=O)c2ccccc2Cl)o1,?,-27.1%[59 µM],9.9%,-34.9%,.
CC(C)c1nnc(NC(=O)CCS(=O)(=O)Cc2ccccc2)s1,-0.3%,28.2µM*,-16.5%,1.4%,.
SMILES,BAZ2B inh,G9a block,HP1b chromo inh,JMJD2A Tudor inh,L3MBTL1 block
C(=C\c1ccccc1)/C=N/N1CCN(c2ccccn2)CC1,-12.0%,?,-5.9%,?,-6.6%
Cc1ccc2c(c1)=C(c1sc(N(C)c3ccc(O)cc3)nc1O)C(=O)N=2,-19.5%,44.7µM*,9.1%,-3.4%,.
NS(=O)(=O)c1ccc(Nc2nc(-c3ccc(O)cc3O)cs2)cc1,?,0.7%[59 µM],-15.8%,-22.9%,.
CCc1nnc2c3ccccc3nc(N3CCN(c4cc(Cl)ccc4C)CC3)n12,5.1%[57.1 µM],-27.0%[59 µM],3.7%,-31.1%,.
CC1Oc2cc3oc4c(O)c(O)ccc4c(=O)c3c(O)c2C1(C)C (stereo unspecified),.,.,-3.9%,?,.
CCCCCCCCNCCS(=O)(=O)NCc1ccccc1OC,.,.,68.7%,-11.5%,.
C(=N\Nc1ccccn1)/c1c[nH]c2ccccc12,31.6µM*,-46.0%,-4.2%,?,-22.6%
O=C(O)c1cccc(S(=O)(=O)Nc2cccc3ccccc23)c1,-1.4%,39.8µM*,1.4%,-24.8%,.
CCOc1ccc(N2C(=O)CC(N3CCN(C(=O)CN4CCCC4)CC3)C2=O)cc1 (stereo unspecified),-24.2%,?,33.8%,-11.0%,1.9%
COc1cccc(/C=C2\SC(=S)N(C(C)C(=O)NC3C=CS(=O)(=O)C3)C2=O)c1 (stereo unspecified),39.8µM*,?,-18.7%,?,.
Cc1cccc(C)c1NC(=O)C(c1ccccc1)N1CCC1=O (stereo unspecified),11.2%,57.3%[12.7 µM],-12.6%,39.8µM*,6.0%
Cc1onc(-c2ccccc2)c1C(=O)Nc1ccc(S(=O)(=O)NC(C)(C)C)cc1,-31.6%,.,31.9%,-2.4%,?
O=C(NCCc1ccccc1)c1ccc2c(=O)[nH]c3c(C(=O)NCC4CCCO4)sc(=S)n3c2c1 (stereo unspecified),35.5µM*,-11.3%[0.501 µM],?,44.7µM*,.
Cn1cnc([N+](=O)[O-])c1Sc1ncccc1N,8.7%,3.55µM*,65.1%,4.5%,.
O=C(COC(=O)c1ccccc1O)NNC(=O)c1ccc(Br)cc1,-4.8%,?,39.7%,-1.4%,-7.4%
O=C(CCN1Cc2ccccc2C1)c1ccc2c(c1)OCCO2,-11.9%,8.91µM*,13.6%,?,0.8%
CCOC(=O)N1CCN(c2c(Nc3ccc4c(c3)OCCO4)c(=O)c2=O)CC1,-18.9%,?,73.5%,-12.1%,.
CCC1=[N+](CC(=O)c2ccc(C)cc2)CCn2c(C)ccc21,-34.6%,?,8.7%,-18.5%,-4.6%
COc1ccc(Cl)cc1-c1n[nH]c(=S)n1C1CCCCC1,-20.1%,1.41µM*,14.8%,35.5µM*,.
CCOC(=O)c1c(C)n(S(=O)(=O)c2ccc(C)cc2)c2ccc(O)c(C(=O)O)c12,-31.4%,-22.0%,-12.2%,-19.6%,.
CSc1nncc(/C(C)=N/O)n1,10.3%,0.6%[59 µM],27.8%,-15.4%,0.0%
CCn1cc(C(=O)O)c(=O)c2cnc(N3CCN(C(=S)NC(=O)c4ccccc4Cl)CC3)nc21,-12.2%,-3.0%,43.6%,-2.0%,-2.3%
CCCC(c1nnnn1CCOC)N1CCN(c2nc3ccccc3s2)CC1 (stereo unspecified),-1.5%,-18.6%,-18.9%,12.6µM*,6.5%
Cc1ccc(S(=O)(=O)c2nc(-c3ccccc3)oc2N2CCCC2)cc1,?,1.26µM*,?,28.2µM*,-2.6%
